Test results reported in PubChem BioAssay (Tox21).
Activity calls are given as the source filed them. Calls come from the whole dose curve; as a rule, active = well fitted curve in the direction sought with a large enough effect in the repeat runs; inconclusive = weak or mixed curves; inactive = flat fitted curve, though single readings scatter.

Experiment: qHTS assay to test for compound auto fluorescence at 460 nm (blue) in HepG2 cells (AID 720687)
Details: autofluorescence 405/460 nm, 1 h; series mostly up to 91.3 µM; fluorescence, % of fluorescent control: at the top concentration
Text: U.S. Tox21 Program National Center for Advancing Translational Sciences [NCATS] NIH Chemical Genomics Center [NCGC] U.S. Environmental Protection Agency [EPA] National Institutes of Environmental Health Sciences [NIEHS] National Toxicology Program [NTP] U.S. Food and Drug Administration [FDA] Tox21 Assay Overview: Compound auto fluorescence often interferes with screening of the compound library against various biological targets and signaling pathways. Some of these compounds may have fluorophoric properties. Such properties may interfere with the assay outputs resulting in false positives and/or negatives. To decrease such complications and ensure the compound activities are relevant in terms of biological response, the Tox21 10K compound library was screened for auto fluorescence. From the fluorophores used as reporter signals in our screening assays, the auto fluorescence equivalencies of compounds against three fluorophores have been evaluated: Triamterene, Fluorescein and Rose Bengal sodium for blue, green and red fluorescence, respectively. The fluorescence intensities were measured using Excitation/Emission wavelengths at 405/460nm, 485/535nm and 540/590nm for blue, green and red labels, respectively. This assay includes the blue fluorescence data.
Tox21 Assay Protocol Summary: 2,000 HepG2 cells in 5 uL of culture medium (MEM containing 10% FBS) per well were dispensed into black wall/clear bottom 1536-well plates using a Multidrop Combi Dispenser (ThermoFisher Scientific, Waltham, MA). The assay plates were incubated overnight at 37 C to allow cell attachment to the well bottom, followed by the transfer of 23 nL compound or DMSO vehicle by a pintool work station (Kalypsys , San Diego, CA). After the assay plates were incubated for 1 hr at 37 C and 5% CO2, fluorescence intensities in the assay plates were measured by an Envision (PerkinElmer, Shelton, CT) plate reader using three labels for measuring blue, green and red fluorescence at […] 460, 535 and 590 nm respectively.
% is set by controls: 0 for no effect and ±100 for the full control effect.

Row | SMILES | fluorescence, % of fluorescent control
1 | CN1C[C@@H](NS(=O)(=O)N(C)C)C[C@@H]2c3cccc4c3c(cn4C)C[C@H]21 | -0.0163% [at 46 µM] (inactive)
2 | CCN(CC)c1nc(C)cc(OP(=S)(OC)OC)n1 | -0.052% (inactive)
3 | CC(=O)C(Cl)Cl | -0.076% [at 95.7 µM] (inactive)
4 | CC(C1CC1)C(O)(Cn1cncn1)c1ccc(Cl)cc1 (stereo not given) | 0.0527% (inactive)
5 | OCCBr | 0.0084% (inactive)
6 | CCCCC(=O)Cl | 0.0309% (inactive)
7 | CC1CN1P(=O)(N1CC1C)N1CC1C (stereo not given) | 1.09% (inactive)
8 | ClCC(Cl)Cl | 0.0882% [at 95.7 µM] (inactive)
9 | CNCC(=O)c1ccc(O)c(O)c1 | -0.0019% [at 46 µM] (inactive)
10 | COP(=S)(OC)Oc1c(Cl)cc(C)cc1Cl | 0.0432% (inactive)
11 | CC(C)(C)C(=O)C(Oc1ccc(Cl)cc1)n1cncn1 (stereo not given) | -0.0998% (inactive)
12 | CNC(=O)N(C)c1nc2ccccc2s1 | -0.172% (inactive)
13 | COC(C)(C)C | -0.001% (inactive)
14 | ClC(Cl)C(Cl)Cl | -0.141% (inactive)
15 | CN1CCN(C(=O)O[C@H]2c3nccnc3C(=O)N2c2ccc(Cl)cn2)CC1 | -0.134% [at 46 µM] (inactive)
16 | CCCSP(=S)(OCC)Oc1ccc(Cl)cc1Cl (stereo not given) | -0.0461% (inactive)
17 | COCC(=O)N(c1c(C)cccc1C)N1CCOC1=O | -0.0353% (inactive)
18 | c1cc2c(c(N3CCNCC3)c1)OCCO2 | -0.0799% [at 46 µM] (inactive)
19 | C=C(C)[C@@H]1CC=C(C=O)CC1 | 0.0198% (inactive)
20 | Fc1ccc(C2(Cn3cncn3)OC2c2ccccc2Cl)cc1 (stereo not given) | -0.176% (inactive)

Row | SMILES | fluorescence, % of fluorescent control
21 | C(CCOCC1CO1)COCC1CO1 (stereo not given) | -0.0129% (inactive)
22 | O=C(Nc1ccccc1)c1ccccc1I | -0.33% (inactive)
23 | CCOP(=O)(OCC)OP(=O)(OCC)OCC | -0.0676% (inactive)
24 | COC(=O)c1c(C(F)F)nc(C(F)(F)F)c(C2=NCCS2)c1CC(C)C | -0.0238% (inactive)
25 | CCOC(=O)CP(=O)(OCC)OCC | 0.0114% (inactive)
26 | CC(=O)Nc1cc([As](=O)(O)O)ccc1O | -0.0528% [at 46 µM] (inactive)
27 | O=[N+]([O-])c1ccc(CBr)cc1 | -0.048% [at 95.7 µM] (inactive)
28 | N#Cc1c(Cl)cccc1Cl | -0.0015% (inactive)
29 | N#CCNCC#N | 0.0226% (inactive)
30 | N#CCCC#N | -0.0459% (inactive)
31 | CN1C(=S)CN=C(c2ccccc2)c2cc(Cl)ccc21 | 0.0093% [at 46 µM] (inactive)
32 | C[C@@H]1CN(C2CCC(C#N)(c3ccc(F)cc3)CC2)CC[C@]1(C(=O)O)c1ccccc1 (stereo not given in full) | -0.0325% [at 18.6 µM] (inactive)
33 | O=NN1CCCCC1 | -0.134% (inactive)
34 | Cc1cc(C)nc(Nc2ccccc2)n1 | -0.124% (inactive)
35 | CNNC | 0.0091% [at 95.7 µM] (inactive)
36 | CNC(=O)Oc1cccc(C(C)C)c1 | -0.0532% (inactive)
37 | COC(=O)COc1ccc(Cl)cc1Cl | -0.101% (inactive)
38 | O=[N+]([O-])c1cccc(O)c1 | -0.177% (inactive)
39 | CCCSC(=O)N(CCC)CCC | 0.056% (inactive)
40 | CCN(CC)C(C)C(=O)c1ccccc1 (stereo not given) | 0.0158% [at 46 µM] (inactive)
